# PubChem BioAssay
# Tested on: Neuregulin-1 EGF-like domain
# Experiment: binders of neuregulin-1 EGF-like domain, primary screen, biochemical, small-molecule microarray, 635 nm fluorescence (AID 1081);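 further: binding of the protein to compounds printed on small-molecule microarray slides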
# Conditions: small-molecule microarray binding, higher = more signal
row,SMILES,composite z-score
1,[N-]=[N+]=NCc1ccccc1[C@@H]1OC(c2ccc(OCCCO)cc2)=N[C@]1(Cc1ccccc1)C(=O)NCc1ccccc1,0.744
2,C=CCOC(=O)[C@H]1[C@@H]2C(=O)O[C@@H](c3ccccc3)[C@@H](c3ccccc3)N2[C@@H](c2ccc(OCCOC(=O)[C@@H]3C[C@@H]4C(=O)N[C@@H](CC(C)C)C(=O)N4[C@@H]3c3ccc(O)cc3)cc2)[C@]12C(=O)Nc1ccc(I)cc12,1.29
3,CC(C)CNC(=O)[C@@]1(C)c2ccccc2C(=O)N(Cc2cc(F)cc(C(F)(F)F)c2)[C@H]1c1ccc(CO)cc1,1.11
4,NCCCC[C@@H]1NC(=O)[C@H]2C[C@@H](C(=O)O)[C@@H](c3cccc(OCCO)c3)N2C1=O,1.4
5,CC(C)C[C@@H]1NC(=O)[C@H]2C[C@@H](C(=O)NCCCCCNC(=O)CS)[C@@H](c3ccc(O)cc3)N2C1=O,1.3
6,CO[C@H]1O[C@H](CO)[C@@H](OC(=O)Nc2ccccc2)[C@@H]2OC(=O)[C@H](Cc3ccccc3)C/C=C/C[C@@H](Cc3ccccc3)C(=O)O[C@@H]12,1.04
7,CC(C)CNC(=O)[C@@H]1c2ccccc2C(=O)N(Cc2ccccc2Cl)[C@H]1c1ccc(CO)cc1,0.252
8,CCc1cccc(NC(=O)O[C@H]2[C@H](OC(=O)Nc3ccc4c(c3)OCO4)[C@H](OC(=O)Nc3ccc4c(c3)OCO4)[C@@H](OC)O[C@@H]2CO)c1,1.32
9,CCN(CC)c1ccc(N2CC=CC34O[C@@H]5C=CCOC(=O)[C@@H]5[C@H]3C(=O)N(CCCO)[C@@H]4C2=O)cc1 (some centres undefined),0.391
